Measured values as given in PMC4336329 (PLoS ONE, 2015).
Screen size: about 310,000 compounds; about 2,200 (0.71%) showed an effect of 50% or more. Effects have a minus sign here. This excerpt belongs to a sample that is enriched for strong results.

Molecular target: human ether-à-go-go-related gene (hERG) potassium channel (human, UniProt Q12809)
Experiment: primary screen, population patch clamp on CHO cells stably expressing hERG; higher = less effect of the substance

human ether-à-go-go-related gene (hERG) potassium channel, sequence (Q12809 whole entry, looked up): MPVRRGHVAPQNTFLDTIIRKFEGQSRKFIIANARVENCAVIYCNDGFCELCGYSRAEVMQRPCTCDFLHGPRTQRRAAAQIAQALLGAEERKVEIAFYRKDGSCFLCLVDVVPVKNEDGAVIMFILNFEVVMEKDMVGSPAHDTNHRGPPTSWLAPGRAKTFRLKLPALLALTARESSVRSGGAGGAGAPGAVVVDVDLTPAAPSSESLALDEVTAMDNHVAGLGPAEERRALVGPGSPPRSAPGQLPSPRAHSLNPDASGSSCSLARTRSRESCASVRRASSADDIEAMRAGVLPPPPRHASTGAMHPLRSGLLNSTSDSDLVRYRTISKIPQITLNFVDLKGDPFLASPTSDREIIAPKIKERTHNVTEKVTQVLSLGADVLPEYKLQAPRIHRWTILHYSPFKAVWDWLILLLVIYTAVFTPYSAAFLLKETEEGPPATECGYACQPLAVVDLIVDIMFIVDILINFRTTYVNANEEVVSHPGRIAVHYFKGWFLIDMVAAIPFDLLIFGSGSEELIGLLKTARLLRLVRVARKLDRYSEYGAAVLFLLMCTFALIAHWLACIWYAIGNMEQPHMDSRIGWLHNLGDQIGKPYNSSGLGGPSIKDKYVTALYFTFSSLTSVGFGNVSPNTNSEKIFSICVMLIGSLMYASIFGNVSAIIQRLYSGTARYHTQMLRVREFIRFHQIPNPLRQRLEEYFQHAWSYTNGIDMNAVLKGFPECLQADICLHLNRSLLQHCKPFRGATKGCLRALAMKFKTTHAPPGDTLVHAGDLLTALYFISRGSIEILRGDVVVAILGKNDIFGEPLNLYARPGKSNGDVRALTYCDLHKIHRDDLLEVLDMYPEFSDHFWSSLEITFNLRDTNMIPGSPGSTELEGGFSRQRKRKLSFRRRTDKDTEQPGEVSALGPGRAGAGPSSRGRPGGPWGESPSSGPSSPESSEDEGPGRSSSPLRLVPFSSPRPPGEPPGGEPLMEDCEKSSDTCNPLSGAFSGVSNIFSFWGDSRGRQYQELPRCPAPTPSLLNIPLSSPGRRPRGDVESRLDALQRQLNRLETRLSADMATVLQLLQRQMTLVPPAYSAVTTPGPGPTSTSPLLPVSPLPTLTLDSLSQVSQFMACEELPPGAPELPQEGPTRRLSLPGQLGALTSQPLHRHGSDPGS

| SMILES | hERG current change (%, negative = inhibition) at 1uM [%] |
| --- | --- |
| CC(NCC(=O)Nc1ccccc1C(=O)NC1CC1)c1ccc(S(C)(=O)=O)cc1 (centres unmarked) | 10.9 |
| CCOC(=O)C1CCCN(CCC(=O)Nc2cc(C)ccc2C)C1.Cl (centres unmarked) | -8.02 |
| CSc1ccc(C(=O)C2CCCN(Cc3cccnc3)C2)cc1 (centres unmarked) | -4.37 |
| COc1cccc(C(=O)N/N=C/c2ccc(OC3CSC3)cc2)c1 | 12.7 |
| CC(CN1C(C)CCCC1C)OC(=O)c1ccccc1Br.Cl (centres unmarked) | 4.15 |
| Cc1cc(C)nc(OC(C(=O)O)C(OCCC(C)C)(c2ccccc2)c2ccccc2)n1 (centres unmarked) | 10.8 |
| Cn1c(=O)c(C(=O)CN2CCCCC2)c(N)n(Cc2ccccc2)c1=O | 6.17 |
| Cc1c(C(=O)N2CCN(C(=O)c3ccco3)CC2)sc2nc(-c3ccc(F)cc3)cn12 | -56.7 |
| CC(C)c1ccc2c(c1)[C@H]1OCC[C@H]1[C@@H](c1cccs1)N2 | 4.11 |
| Cc1ccc(C(=O)N/C(=C\c2ccc(Cl)cc2)C(=O)NCC2CCCO2)cc1 (centres unmarked) | -38.7 |
| COCCCN(Cc1ccco1)C(=O)Cn1ncc2c([nH]c3ccccc32)c1=O | -5.46 |
| Cc1ccccc1OCC(=O)Nc1ccccc1C(=O)N1CCCCC1 | -4.24 |
| CNC(=O)C(=O)NCCN1CCN(C(=O)c2ccc([N+](=O)[O-])cc2)CC1 | 9.09 |
| CCC(=O)/C=C1/Sc2ccccc2N1CC | 10.1 |
| Cc1ccccc1N/N=C1\CCCNC1=O | 6.51 |
| CCOC(=O)N1CCN(c2c(NCCCN(C)c3ccccc3)c(=O)c2=O)CC1 | 9.53 |
| CCN(C(=O)CSc1nc(-c2cccs2)nc2ccccc12)C1CCS(=O)(=O)C1 (centres unmarked) | -78.4 |
| CCc1ccc(NC(=O)Nc2cc(C(=O)O)ccc2N2CC3CC(C2)c2cccc(=O)n2C3)cc1 (centres unmarked) | 19.5 |
| O=C(NCc1cccnc1)/C(=C/c1ccc(Cl)cc1)NC(=O)c1ccccc1 | -60.8 |
| CCN(CC)S(=O)(=O)c1cc(C(=O)N(C)CC(=O)Nc2ccc(Cl)cc2)ccc1Cl | -1.15 |
| COc1ccc(NC2CCCN(C(=O)c3cccs3)C2)cc1 (centres unmarked) | 12.5 |
| COc1ccc(CCNC(=O)c2cc3c(=O)n4ccccc4nc3n(C3CCCCC3)c2=N)cc1OC | -61.9 |

| SMILES | hERG current change (%, negative = inhibition) at 1uM [%] |
| --- | --- |
| CCOC(=O)C1(Cc2ccccc2)CCN(Cc2cccn2-c2nccs2)CC1 | -69.8 |
| Cc1cccnc1NC(=S)NCCc1ccccc1 | -3.36 |
| CCC(=O)c1ccc(OCC(=O)OCC(=O)NC2CCCC2)cc1 | 14.5 |
| CCC(=O)Nc1ccc2c(c1)nc(CCN1CCC(C)CC1)n2C | 12.3 |
| CCOc1ccc(NC(=O)CN2CCN(S(=O)(=O)c3ccc(Cl)cc3)CC2)cc1 | 10.8 |
| CCCNc1c(NS(=O)(=O)c2ccc(OC)c(OC)c2)c(=O)oc2ccccc12 | -77.2 |
| CC1(C)Cc2c(cnn2-c2ccc(F)cc2)C(NC(=O)C(C)(C)O)C1 (centres unmarked) | 12.6 |
| O=C(CN1CCN(S(=O)(=O)c2ccc(F)cc2)CC1)Nc1ccc2c(c1)OCO2 | -8 |
| COc1ccccc1N1CCN(CCCCOc2ccc(F)cc2)CC1.Cl | -71.5 |
| CCCCn1c(=NC(=O)c2ccco2)c(C(=O)OCC)cc2c(=O)n3cccc(C)c3nc21 | -16.5 |
| COc1ccc(CCNC(=O)Cn2c(=O)n(CC3CCCO3)c(=O)c3ccccc32)cc1OC (centres unmarked) | 3.58 |
| Cc1c(Cl)ccc(S(=O)(=O)NCCCn2ccnc2)c1Cl | 12.2 |
| O=C(c1ccc(C(F)(F)F)cc1)C1CCCN(Cc2ccncc2)C1 (centres unmarked) | -7.99 |
| Cc1ccc(NC(=O)/C(=C\c2cccc([N+](=O)[O-])c2)NC(=O)c2cccs2)cc1 | 4.59 |
| Cc1cccc(C(=O)NCCCNC(=O)c2ccc(C)nc2)c1 | 10.6 |
| CCO[C@@H]1OC(C(=O)N2CCN(Cc3ccc4c(c3)OCO4)CC2)=C[C@H](c2ccc(C(F)(F)F)cc2)[C@H]1CCCO | 3.44 |
| C#CC(CO)N(CCN(Cc1ccccc1)C(C#C)CO)Cc1ccccc1 (centres unmarked) | 9.58 |
| CCOC(=O)C1(CCOc2ccccc2)CCN(Cc2ccc(C)s2)CC1 | -65.4 |
| COc1cc(OC)cc(C(=O)N2CCN(Cc3ccccc3Br)CC2)c1 | 9.25 |
| Cc1ccc(NC2CCCN(C(=O)c3ccc(-n4ccnc4)cc3)C2)cc1C (centres unmarked) | -4.71 |
| NC(=O)CN1C(=O)NC2(CCCc3sccc32)C1=O (centres unmarked) | 17 |
| Cc1ccc(CN2CCN(Cc3cccc(C)n3)CC2CCO)cc1 (centres unmarked) | -2.38 |
